# About 8,200 (2.3%) of roughly 360,000 compounds were called active. This excerpt belongs to a sample that is enriched for actives. A number with no mark means an inactive call. Rule as the data show it: active = inhibition above about 27%; inactive = the rest.
# Target: Fructose-bisphosphate aldolase (Mycobacterium tuberculosis (strain ATCC 25618 / H37Rv)) (UniProt P9WQA3)
# Assay: M. tuberculosis aldolase activity blockers – biochemical, fluorescence, strain H37Rv, primary screen (AID 588726);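 also: 0% = vehicle and 100% = reference inhibitor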
# Conditions: purified M. tuberculosis FBA, fluorescence read-out, at 1 µM, hits give high values
# Chain of Fructose-bisphosphate aldolase (Mycobacterium tuberculosis (strain ATCC 25618 / H37Rv)) (P9WQA3 whole entry, looked up): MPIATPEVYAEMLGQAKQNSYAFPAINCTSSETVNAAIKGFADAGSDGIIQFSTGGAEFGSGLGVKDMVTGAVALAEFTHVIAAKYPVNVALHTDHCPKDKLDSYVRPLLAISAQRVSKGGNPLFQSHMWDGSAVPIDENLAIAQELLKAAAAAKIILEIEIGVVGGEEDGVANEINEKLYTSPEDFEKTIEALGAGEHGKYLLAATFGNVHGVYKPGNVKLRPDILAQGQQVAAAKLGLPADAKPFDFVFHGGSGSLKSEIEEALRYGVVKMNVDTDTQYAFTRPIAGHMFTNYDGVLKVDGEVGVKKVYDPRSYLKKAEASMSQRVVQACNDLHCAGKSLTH
row,Structure (SMILES),inhibition
1,Cc1cc(OCC(=O)NCC(O)c2ccccc2)c2c(C)c(C)c(=O)oc2c1 (stereo unspecified),66.1% (active)
2,Clc1ccc(Cl)c(Oc2ccc(Oc3nc(Cl)ccc3Cl)cc2)n1,4.19%
3,COc1ccccc1CNC(=O)COC(=O)CNS(=O)(=O)c1ccc(NC(C)=O)cc1,-1.17%
4,Cn1cncc1COC(=O)c1ccc(Cl)cc1,3.05%
5,Cc1cc(C(=O)OC(C)C(=O)Nc2cccc(S(=O)(=O)N3CCOCC3)c2)c(C)o1 (stereo unspecified),-3.62%
6,CCNC(=O)CN(c1ccc(C)cc1)S(=O)(=O)c1ccc(SC)cc1,-1.29%
7,C[C@H](CO)N1C[C@H](C)[C@@H](CN(C)S(=O)(=O)c2ccc(F)cc2)OCc2cnnn2CCCC1=O,-1.18%
8,C/C=C(/C)C(=O)OC1Cc2c(ccc3ccc(=O)oc23)OC1(C)C (stereo unspecified),26.4%
9,COc1ccc(N2C(=O)C3CCCN3C2c2cccs2)cc1 (stereo unspecified),1.46%
10,CCN(CC)CCCNC(=O)c1cc2c(=O)[nH]c3ccc(C)cc3c2s1,99.9% (active)
11,O=C(NCCO)c1cccc(-c2cccc3nccn23)c1,10.8%
12,COc1ccc(-c2cc(C(=O)Nc3ccccc3O)c3ccccc3n2)cc1,28.8% (active)
13,CC1(C(=O)NCC2CCOCC2)Cc2c(-c3cccc(C(N)=O)c3)ccnc2O1 (stereo unspecified),-0.46%
14,Cc1ccc(-c2nc3ccccc3[nH]2)cc1N,176% (active)
15,Cc1ccc(C)c(NS(=O)(=O)c2cc(Br)cnc2N)c1,3.42%
16,CCCNC(=O)N1CCC(c2ccc3c(c2)OCO3)CC1,0.5%
17,Cc1ccc(-c2nnc(-n3nnc4ccccc43)c3ccccc23)cc1,-0.52%
18,COc1ccc2c(CC(=O)OCC(=O)NC(N)=O)coc2c1,2.04%
19,COc1ccc(CN(C)C(=O)c2cc(-c3ccc(C)cc3C)nc3ccccc23)c(OC)c1OC,-0.53%

row,Structure (SMILES),inhibition
1,C=CCn1c(-c2ccc(Cl)cc2)ccc(C#N)c1=O,1.41%
2,Cc1ccc(CSCC(=O)N(C)CC(=O)Nc2ccc(C)cc2)cc1,-2.58%
3,COc1ccccc1CN1CCNC(=O)C1CC(=O)N(C)CC1CCOCC1 (stereo unspecified),0.79%
4,Cc1nc(COc2cc3oc(=O)cc(C)c3cc2Cl)cs1,27.6% (active)
5,CCCCCn1c(=O)[nH]c2cc(C(=O)NCCCN3CCCCC3C)ccc2c1=O (stereo unspecified),114% (active)
6,CCC1CCCCN1C(=O)CSc1nc2c(c(=O)n1C)SC(C)C2 (stereo unspecified),-1.89%
7,O=C(COc1ccc2c3c(c(=O)oc2c1)CCC3)NC1CCCCC1,14.8%
8,CCOCCCNC(=O)C(NC(=O)c1ccccc1O)c1ccccc1 (stereo unspecified),43.8% (active)
9,Cc1cccc(C)c1NC(=O)c1ccc(CN2CCc3ccccc3C2)cc1,1.47%
10,Cc1ccc2nc(-c3ccco3)c(Cc3cccc(Cl)c3)n2c1,30.3% (active)
11,COc1ccc(CCNC(=O)c2cc3sccc3n2C)cc1OC,6.99%
12,CCOc1ccc(-n2c(SCC(N)=O)nnc2-c2ccco2)cc1,0.41%
13,CCC1CCCCN1C(=O)CSc1nc2c(c(=O)n(C)c(=O)n2C)n1C (stereo unspecified),0.65%
14,CCc1nc2ccc(C(=O)N3CCN(c4cccc(Cl)c4)CC3)cc2nc1CC,-5.44%
15,CS(=O)(=O)N(Cc1ccccc1Cl)c1ccc(C(=O)NCc2cccnc2)cc1,-3.74%
16,COC(=O)Cc1c(C)c2ccc(OCC(=O)NCc3ccc4c(c3)OCO4)cc2oc1=O,12%
17,COC(=O)c1cccnc1NC(=S)NC(C)C,-6.99%
18,COc1ccc(C(=O)NCCSc2ccccc2C)cc1,0.09%
19,CN(CCC#N)c1ncnc2scc(-c3ccccc3)c12,4.16%

row,Structure (SMILES),inhibition
1,COc1ccc(C(C)C)cc1S(=O)(=O)Nc1ncn[nH]1,-1.62%
2,COc1ccc(-c2nc(N)sc2C2(O)C(=O)Nc3c(Br)cc(F)cc32)cc1OC (stereo unspecified),5.75%
3,COc1ccc(-c2cc(C(=O)N(C)Cc3ccccc3)c3ccccc3n2)cc1,69.9% (active)
4,CCc1nn(CCCC(=O)NCc2ccc(C)cc2)c(=O)c2cc3occc3n12,-0.41%
5,Nc1ccc(C(=O)OCC(=O)NC2CCS(=O)(=O)C2)cc1[N+](=O)[O-] (stereo unspecified),-2.41%
6,CCOC(=O)CSc1nc2c(c(=O)n(Cc3ccccc3Cl)c(=O)n2C)n1C,88% (active)
7,Cc1ccc(C(=O)OCC(=O)Nc2ccc(Cl)cn2)cc1S(=O)(=O)N1CCOCC1,-2.24%
8,Cc1ccc2c(C)c(C(=O)N3CCC(N4CCC(C(=O)NC5CC5)CC4)CC3)oc2c1,1.31%
9,COc1ccc(-c2ccc(CCC(=O)O)n2-c2ccc(O)cc2)cc1,-1.15%
10,CCOC(=O)N1CCC(NC(=O)Cc2cn(C)c3ccccc23)CC1,11%
11,CC(C)n1c(NCc2c[nH]c3ccccc23)nc2ccccc21,1.92%
12,COCc1c(C(=O)OCC(=O)Nc2ccc(OC(F)F)cc2)oc2ccccc12,1.74%
13,COc1cccc(NC(=O)COc2cc(C)cc3oc(=O)cc(C)c23)c1,7.86%
14,COc1ccc(C2CC(c3ccc(Cl)cc3Cl)Nc3nc(N)nn32)cc1OC (stereo unspecified),0.41%
15,O=C(COc1ccc(Cl)cc1)NCc1nnc(SCC(=O)NCC2CCCO2)o1 (stereo unspecified),5.04%
16,CCN(CC)S(=O)(=O)c1ccc(NC(=O)c2cccnc2Cl)c(NC(=O)c2cccnc2Cl)c1,-0.1%
17,COc1ccc(C2=NS(=O)(=O)N(C)C(C(=O)N(C)Cc3ccccc3)=C2)cc1,4.86%
18,Cc1cc(C)cc(Oc2c(C(F)(F)F)oc3cc(OCC(=O)O)ccc3c2=O)c1,-1.51%
